# Measurements as given in paper PMC4336329 (PLoS ONE, 2015).
# Out of some 310,000 compounds screened, about 14,000 (4.5%) showed an effect of 50% or more. Effects have a minus sign here. For the sample, strong results were picked, then their nearest neighbours and some compounds at random.
# Target: human ether-à-go-go-related gene (hERG) potassium channel (human, UniProt Q12809)
# Assay: primary screen, population patch clamp on CHO cells stably expressing hERG; higher = less effect of the substance
# 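Also: peak tail current of the secondary pulse compared with the same well before compound.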
# Sequence of human ether-à-go-go-related gene (hERG) potassium channel (Q12809 whole entry, looked up): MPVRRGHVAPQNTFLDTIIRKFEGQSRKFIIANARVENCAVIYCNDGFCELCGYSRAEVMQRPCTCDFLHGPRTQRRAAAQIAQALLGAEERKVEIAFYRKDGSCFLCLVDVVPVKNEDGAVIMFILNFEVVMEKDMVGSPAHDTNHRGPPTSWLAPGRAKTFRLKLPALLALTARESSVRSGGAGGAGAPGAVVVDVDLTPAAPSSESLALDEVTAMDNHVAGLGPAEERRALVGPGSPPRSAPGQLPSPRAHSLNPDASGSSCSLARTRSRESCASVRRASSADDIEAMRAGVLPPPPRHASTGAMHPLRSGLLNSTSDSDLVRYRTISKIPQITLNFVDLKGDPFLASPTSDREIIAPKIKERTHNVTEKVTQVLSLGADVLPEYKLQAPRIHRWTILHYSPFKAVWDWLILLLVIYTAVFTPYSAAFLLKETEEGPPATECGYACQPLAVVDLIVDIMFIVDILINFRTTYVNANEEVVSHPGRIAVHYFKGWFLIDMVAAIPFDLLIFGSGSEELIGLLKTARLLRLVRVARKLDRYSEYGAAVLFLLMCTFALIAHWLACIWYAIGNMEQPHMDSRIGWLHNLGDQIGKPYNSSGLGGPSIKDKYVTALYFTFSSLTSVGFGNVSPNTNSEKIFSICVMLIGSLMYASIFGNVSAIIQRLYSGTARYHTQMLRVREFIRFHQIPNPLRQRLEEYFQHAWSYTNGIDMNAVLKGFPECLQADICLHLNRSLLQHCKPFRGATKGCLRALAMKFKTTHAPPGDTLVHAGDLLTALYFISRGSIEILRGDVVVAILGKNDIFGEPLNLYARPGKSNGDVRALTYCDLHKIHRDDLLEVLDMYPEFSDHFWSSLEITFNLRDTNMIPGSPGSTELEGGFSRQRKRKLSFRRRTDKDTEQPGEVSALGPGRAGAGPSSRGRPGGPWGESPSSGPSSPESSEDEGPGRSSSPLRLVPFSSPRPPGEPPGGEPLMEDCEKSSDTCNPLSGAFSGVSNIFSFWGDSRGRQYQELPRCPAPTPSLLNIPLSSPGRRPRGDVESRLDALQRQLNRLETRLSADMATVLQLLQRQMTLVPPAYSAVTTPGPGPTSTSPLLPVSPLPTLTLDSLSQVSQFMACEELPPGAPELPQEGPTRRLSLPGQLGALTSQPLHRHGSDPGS
row,SMILES,"hERG current change (%, negative = inhibition) at 10uM [%]"
1,CCOC(=O)C1CCCN(c2nc3ccccc3nc2C(C#N)C(=O)OCCOC)C1 (stereo not drawn),-66
2,Cc1cc(OCC(O)CN2C(C)CCCC2C)ccc1C(C)C (stereo not drawn),-32.4
3,Cc1cccc(NC(=O)CCc2nc3sc4c(c3c(=O)[nH]2)CCCC4)c1,10.8
4,O=C(c1ccc(Cn2c(=O)[nH]c3ccccc3c2=O)cc1)N1CCN(c2ccc(F)cc2)CC1,-15.5
5,COc1cccc(-c2nn(-c3ccccc3)cc2CN(C)Cc2ccon2)c1,9.02
6,CCN1C(=O)C2(Nc3ccccc3-c3nc4ccccc4n32)c2cc(OC)ccc21 (stereo not drawn),-4.35
7,Cc1ccc2c(c1)C(c1ccccc1)N(C(=O)c1cccc([N+](=O)[O-])c1)CC(=O)N2 (stereo not drawn),-55.6
8,Cc1ccc(-n2cnnn2)cc1Cl,-18.8
9,NC(=O)Cn1c(=O)n(CCCC(=O)NC2CCN(Cc3ccccc3)CC2)c(=O)c2ccccc21,-6.48
10,CC(C)CC(=O)N1CCN(S(=O)(=O)c2ccccc2)CC1,0.444
11,O=C(COc1ccccc1-c1ccccc1)N/N=C/c1cccnc1,-52.8
12,CCCCN(C)CCCNC(=O)c1cc(-c2cccnc2)nc2ccccc12,-60.1
13,Cc1ccc(NC2=NCC(=O)N2Cc2ccc3c(c2)OCO3)c(C)c1,-1.91
14,CCn1ccnc1CN(C)C(=O)C1CCC(=O)N(Cc2cccc(C(F)(F)F)c2)C1 (stereo not drawn),-22.8
15,C(=N\Nc1nc(-c2ccccc2)cs1)/c1ccncc1,-50.5
16,CCN(CC(=O)Nc1cc(Cl)ccc1C)C(=O)CCOc1ccccc1C,18.4
17,CC1OC(OCC2OC(Oc3c(-c4ccc(O)cc4)oc4cc(O)cc(O)c4c3=O)C(O)C(O)C2O)C(O)C(O)C1O (stereo not drawn),13.7
18,NC(=O)c1ccsc1NC(=O)c1coc2ccccc2c1=O,-2.56
19,Cc1ccc(S(=O)(=O)Oc2ccc(/C=C3\N=C(c4cccc(C)c4)OC3=O)cc2)cc1,1.5
20,CC(CCc1ccccc1)NC(=O)CNC(=O)COc1ccccc1 (stereo not drawn),-0.873
21,COc1ccc(/C=N/N2C(=O)C3C4C=CC(C4)C3C2=O)cc1[N+](=O)[O-] (stereo not drawn),-6.14

row,SMILES,"hERG current change (%, negative = inhibition) at 10uM [%]"
1,COc1ccc(OC)c(/C=C/C(=O)N(C)CC(=O)Nc2ccc(N3CCOCC3)cc2)c1,-8.78
2,COc1ccc(Cl)cc1NC(=O)CN(C)C(=O)c1cc2c(F)cccc2s1,-6.32
3,CNCCOc1ccccc1-c1ccccc1.O=C(O)C(=O)O,-5.68
4,O=[N+]([O-])c1cc(C(F)(F)F)ccc1N1CCC(O)CC1,0.342
5,CCOC(=O)C(CCCOc1ccccc1C)C(=O)OCC,6.43
6,O=C1NCN(c2ccccc2)C12CCN(c1nnnn1-c1ccccc1)CC2,-11.7
7,CN(C)C(=O)c1nc2ccc(Cl)cn2c1CN1CCCC(OCc2cccnc2)C1 (stereo not drawn),-57.9
8,Cc1ccc(NC(=O)c2ccco2)c(NC(=O)Cc2cccs2)c1,-2.72
9,CN1CCN(C(=O)CNC(=O)Cc2ccc(Cl)cc2)CC1,5.31
10,Cc1ccc(C(=O)N2CCN(c3cnn(C)c(=O)c3Cl)CC2)cc1,-31.1
11,CCCCNCC1C(Oc2ccc(Cl)cc2)C(=O)N1c1ccccc1C.Cl (stereo not drawn),-65.9
12,CCNS(=O)(=O)c1ccc(CCC(=O)NCc2ccncc2)cc1,2.58
13,NNC(=O)CSCc1ccc(Cl)cc1Cl,-2
14,COc1ccc(CCC(=O)OCC(=O)c2c(N)n(CC(C)C)c(=O)n(C)c2=O)cc1,-33.4
15,Cc1nc(N(C)Cc2ccccc2)c2nnn(Cc3ccccc3)c2n1,-37.9
16,COc1ccccc1-c1coc2c(CN3CCC(C)CC3)c(O)ccc2c1=O,7.18
17,Cl.FC(F)(F)c1cccc(N2CCNCC2)c1,-13.3
18,CCOC(=O)C1C(c2ccc(O)c(OCC)c2)NC(=S)NC1(O)C(F)(F)F (stereo not drawn),-12.5
19,O=C(CN1CCN(S(=O)(=O)N2CCCCCC2)CC1)Nc1ccc(Br)cc1,-74.3
20,Br.CC1(C(=O)CSc2ncn[nH]2)CCC(=O)O1 (stereo not drawn),2.21
21,COc1ccccc1OCCCCN1CCC(C)CC1,-16
